Test [1] is described as follows: Primary qHTS for inhibitors of nuclear receptor binding SET domain protein 2 (NSD2) in an RCH-ACV wild type WT cells (2C) (AID 1645877; note: nearly all actives have a fitted effect of over 70% in size; note: potency is the fitted concentration of half-maximal effect; for activity change, negative = cell killing: % is set by controls: 0 for no effect and ±100 for the full control effect). (In general: Quantitative high-throughput screening tests each substance at several concentrations.)
The target in test [2] is Glutathione peroxidase 1 (Homo sapiens) (UniProt P07203). Description: Primary qHTS Assay for Inhibitors of Recombinant Selenoprotein Glutathione Peroxidase 1 (GPX1) (AID 1845191). For activity, negative = inhibition: % is set by controls: 0 for no effect and ±100 for the full control effect. Note: nearly all actives have a fitted effect of over 65% in size. A digest of the protocol: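 GR-coupled assay: compounds preincubated 30 min at room temperature with GPX1, then reaction started with CHP; final 10 nM GPX1, 1 mM GSH, 0.5 mM CHP, 0.5 mM NADPH, 100 nM GR, 0.01% BSA, pH 7.5 Tris buffer. NADPH fluorescence (340/450 nm) read at 0 and 15 min.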
Chain of Glutathione peroxidase 1 (Homo sapiens) (P07203 whole entry, looked up): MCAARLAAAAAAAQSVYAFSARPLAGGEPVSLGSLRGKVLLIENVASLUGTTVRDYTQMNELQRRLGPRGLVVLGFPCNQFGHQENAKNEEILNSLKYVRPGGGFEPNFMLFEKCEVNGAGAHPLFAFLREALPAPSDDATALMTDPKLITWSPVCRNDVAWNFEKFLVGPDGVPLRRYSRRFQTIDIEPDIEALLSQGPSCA

Test [3] has as its target Phospholipid hydroperoxide glutathione peroxidase GPX4 (Homo sapiens) (UniProt P36969). Description: Primary qHTS Assay for Inhibitors of Recombinant Selenoprotein Glutathione Peroxidase 4 (GPX4) (AID 1845192). For activity change, negative = inhibition: series mostly up to about 50 µM; % is set by controls: 0 for no effect and ±100 for the full control effect. Note: nearly all actives have a fitted effect of over 65% in size. A digest of the protocol:
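GR-coupled assay: recombinant GPX4 preincubated 30 min with compound at room temperature; final 200 nM GPX4, 1 mM GSH, 0.5 mM cumene hydroperoxide, 0.5 mM NADPH, 100 nM GR, 0.01% BSA, pH 7.5 Tris. NADPH fluorescence (340/450 nm) read at 0 and 15 min.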

Test [4] deals with Luciferin 4-monooxygenase (Photinus pyralis) (UniProt P08659). Description: Primary firefly luciferase (FLuc) qHTS assay for identification of artifact compounds. (AID 1845220).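 For activity change, negative = inhibition: series mostly up to about 54 µM; plate controls were DMSO vehicle for no effect and no enzyme for full effect.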 Note: nearly all actives have a fitted effect of over 60% in size. A digest of the protocol:
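Titrated compounds were incubated 15 min at RT, protected from light, with luciferin and ATP at 10 uM; reaction started with 10 nM FLuc, luminescence imaged at 5 min, and concentration-response fitted by Hill equation.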

A short description of test [5]: Primary fluorescence-based thiol-reactive (MSTI) qHTS assay for identification of artifact compounds. (AID 1845221).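 For activity change, negative = thiol reactive: series mostly up to about 54 µM; thiol-reactive compounds lower the probe fluorescence signal.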 Note: nearly all actives have a fitted effect of over 65% in size. Note: potency is the fitted concentration of half-maximal effect. A digest of the protocol: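 One-hour, room-temperature, dark incubation of compound with 4 uM MSTI in PBS (pH 7.4, 2% DMSO) precedes a fluorescence read at 525 nm excitation, 598 nm emission; Hill-equation fitting yields concentration-response values.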

Test [6] has as its system Nanoluciferase (engineered Oplophorus gracilirostris luciferase). Description: Primary Nanoluciferase (NLuc) qHTS assay for identification of artifact compounds. (AID 1845222).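 Note: NLuc secreted into diluted conditioned medium of S16 cells; series mostly up to about 54 µM; 0% = DMSO and -100% = no enzyme.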 A digest of the protocol:
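qHTS format, against NLuc in S16 cell-conditioned medium. Nano-Glo substrate 1:100 was added after 15 min at room temperature. Luminescence was taken after a further 5 min.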

Test [7] in a line: Primary redox qHTS assay for identification of artifact compounds. (AID 1845223).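 For redox activity (% of DA3003): 0% = DMSO and 100% = reference compound.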 Note: potency is the fitted concentration of half-maximal effect. Put shortly: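 Amplex Red (25 uM) and HRP (250 mU/mL) in HBSS, with compounds for 15 min, then 250 uM DTT for 30 min, room temperature, dark. Fluorescence 525/598 nm read; normalized to DMSO and 10 uM DA3003; Hill fit.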

Unmarked numbers belong to inactive results. Inconclusive results are not listed. The source made the active and inactive calls. Calls come from the whole dose curve; as a rule, active = well fitted curve in the direction sought with a large enough effect; inconclusive = small, poorly fitted or top-dose-only effect, or another doubt; inactive = no such curve, though single readings can be large; an effect the other way counts as inactive or inconclusive.

Chain of Phospholipid hydroperoxide glutathione peroxidase GPX4 (Homo sapiens) (P36969 whole entry, looked up): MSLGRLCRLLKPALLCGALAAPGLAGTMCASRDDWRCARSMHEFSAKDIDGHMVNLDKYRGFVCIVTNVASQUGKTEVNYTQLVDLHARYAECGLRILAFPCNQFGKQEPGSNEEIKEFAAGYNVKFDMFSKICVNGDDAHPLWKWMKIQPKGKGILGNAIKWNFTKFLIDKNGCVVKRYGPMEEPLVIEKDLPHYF

On to `CCNC(=O)Nc1ncc(-c2cc(-c3c(C)cc(OC)cc3C)nc(-c3cnccn3)n2)s1`, for which the Potency entry in test [1], in test [2], in test [3], in test [4], in test [5] and in test [6] was “inactive” throughout. In addition, the Potency result in test [7] is “inactive”.
For the molecule `CC1OC2OC(=O)C3(C)CC4=C(CO)C5=C(CC(=O)C4(C)C(C1=O)C23)C(C)(C)OC(=O)C5` (stereo unspecified), the Potency result in test [1], in test [2], in test [3], in test [4], in test [5] and in test [6] was “inactive” in each case. Moreover, in test [7], the Potency entry is “inactive”.
Consider `COC1CC(OC2CCC3(C)C(=CCC4C3C(OC(C)=O)C(OC(=O)/C=C/c3ccccc3)C3(C)C(C(C)O)CCC43O)C2)OC(C)C1OC1CC(OC)C(OC2OC(C)C(OC3OC(CO)C(O)C(O)C3O)C(OC)C2O)C(C)O1` (stereo unspecified), for which, in test [1], the activity change, negative = cell killing is -17.6% [at 9.23 µM]. For the same molecule, the outcome in test [2] is “inactive [at 9.52 µM]”. In addition, the activity change, negative = inhibition in test [3] was 0.674% [at 9.73 µM]; in test [4] it was 0.278% [at 11.6 µM]. Besides, in test [5], the activity change, negative = thiol reactive was 40.8% [at 11.5 µM]. For the same molecule, in test [6], the activity, negative = inhibition is 3.09% [at 11.6 µM]. In addition, the redox activity (% of DA3003) in test [7] is -2.26% [at 11.5 µM].
On to `CC1CCC2C(C(=O)O)=COC(O[C@@H]3O[C@H](CO)[C@@H](O)[C@H](O)[C@H]3O)C12` (stereo partly specified), for which the Potency result in test [1], in test [2], in test [3], in test [4], in test [6] and in test [7] was “inactive” throughout. In addition, the Potency in test [5] was 5.85 µM (active).
As for `CC(=O)OC1C(O)C2C(C)C3=CC(=O)OC3(O)CC2C2(C)CCCC(C)(CO)C12` (stereo unspecified), the Potency entry in test [1], in test [2], in test [3], in test [4], in test [5] and in test [6] was “inactive” each time. Besides, the Potency result in test [7] is “inactive”.
On to `Cn1ncnc1COc1nn2c(-c3cc(F)ccc3F)nnc2cc1C(C)(C)C`, for which the Potency in test [1] was 1.03 µM (active). The Potency entry in test [2], in test [3], in test [4], in test [5], in test [6] and in test [7] was “inactive” in each case.
Turning to `CC(=O)OC1C[C@]2(C)C(O)CC(C)=C[C@H](OC(=O)c3ccc(O)cc3)C2[C@]1(O)C(C)C` (stereo partly specified), the Potency result in test [1], in test [2], in test [3], in test [4], in test [5] and in test [6] was “inactive” in each case. Also, the Potency entry in test [7] was “inactive”.
For `C=C[C@H]1C(O[C@@H]2O[C@H](CO)[C@@H](O)[C@H](O)[C@H]2O)OC=C2C(=O)N3CCc4c([nH]c5ccccc45)C3CC21` (stereo partly specified), the Potency result in test [1], in test [2], in test [3], in test [4], in test [5] and in test [6] was “inactive” in each case. For the same molecule, the Potency result in test [7] is “inactive”.
Take `CC(=O)C12OC(C)(C)OC1CC1C3CCC4=CC(=O)C=CC4(C)C3(F)C(O)CC12C` (stereo unspecified): in test [1], the Potency was 0.0065 µM (active). Besides, the Potency result in test [2], in test [3], in test [4], in test [5], in test [6] and in test [7] was “inactive” in each case.
Take `O=C(/C=C\c1ccc(O)cc1)N[C@@H](Cc1ccc(O)cc1)C(=O)O`: the Potency entry in test [1], in test [2], in test [3], in test [4], in test [6] and in test [7] was “inactive” in each case. Further, the Potency in test [5] is 6.56 µM (active).
Turning to `CC(O)c1cc(C(=O)N[C@@H](C)Cn2ccc(-c3ccc(C#N)c(Cl)c3)n2)n[nH]1` (stereo partly specified), the Potency in test [1] was 20.9 µM (active). In addition, the Potency entry in test [2], in test [3], in test [4], in test [5], in test [6] and in test [7] was “inactive” in each case.
As to `N[C@@]1(C(=O)O)CC[C@H]2[C@H](C(=O)O)[C@H]21`, the Potency result in test [1], in test [2], in test [3], in test [4], in test [5] and in test [6] was “inactive” in each case. In test [7], the Potency result is “inactive”.
With `C=C(CO[C@@H]1O[C@H](CO[C@@H]2OC[C@](O)(CO)[C@H]2O)[C@@H](O)[C@H](O)[C@H]1O)C1Cc2cc(C(C)=O)ccc2O1` (stereo partly specified), the Potency result in test [1], in test [2], in test [3], in test [4], in test [6] and in test [7] was “inactive” in each case. Further, in test [5], the Potency is 5.19 µM (active).
Consider `CC(=O)N[C@H]1[C@H](O[C@H]2CC[C@@]3(C)C(CC[C@]4(C)C3CC=C3C5CC(C)(C)CC[C@]5(C(=O)O)[C@H](O)C[C@]34C)C2(C)C)O[C@H](CO[C@@H]2OC[C@H](O)[C@H](O)[C@H]2O[C@@H]2OC[C@@H](O)[C@H](O)[C@H]2O)[C@@H](O)[C@@H]1O` (stereo partly specified), for which the activity change, negative = cell killing in test [1] is 3.06% [at 9.23 µM]. Further, the Potency entry in test [2] and in test [3] was “inactive” throughout. For the same molecule, the activity change, negative = inhibition in test [4] is -1.17% [at 11.6 µM]. The activity change, negative = thiol reactive in test [5] is 85% [at 11.5 µM]. For the same molecule, in test [6], the activity, negative = inhibition was 0% [at 11.6 µM]. Moreover, the redox activity (% of DA3003) in test [7] is 8.12% [at 11.5 µM].
As for `COC(=O)c1c(C)cc(OC(=O)c2c(C)cc(OC)cc2OC)cc1O[C@@H]1O[C@H](CO)[C@@H](O)[C@H](O)[C@H]1O`, the Potency entry in test [1], in test [2], in test [3], in test [4], in test [5] and in test [6] was “inactive” in each case. Besides, the Potency in test [7] is 2.92 µM (active).
Take `O=C(O)CCCCCC[C@H]1C(=O)NC(=O)N1CC[C@@H](O)C1CCCCC1`: the Potency result in test [1], in test [2], in test [3], in test [4], in test [5] and in test [6] was “inactive” throughout. Besides, the Potency entry in test [7] was “inactive”.
Take `Cc1ccccc1-n1c([C@H](C)Nc2nc(N)nc3nc[nH]c23)nc2cccc(C)c2c1=O`: in test [1], the Potency was 0.411 µM (active). Also, the Potency entry in test [2], in test [3], in test [4], in test [5], in test [6] and in test [7] was “inactive” throughout.
With `CC(C)CCC[C@@H](C)[C@H]1CC[C@H]2[C@@H]3CC(=O)[C@H]4C[C@@H](O)CC[C@]4(C)[C@H]3CC[C@]12C`, the Potency result in test [1], in test [2], in test [3], in test [4], in test [5] and in test [6] was “inactive” in each case. Also, the Potency result in test [7] was “inactive”.

The values above are taken from PubChem BioAssay (NCATS).
